# According to publication PMC5913336, “True equilibrium measurement of transcription factor-DNA binding affinities using automated polarization microscopy”:
# Biological target: T1, GATAe (Drosophila melanogaster, UniProt Q9VF00 512-604)
# T1 sequence: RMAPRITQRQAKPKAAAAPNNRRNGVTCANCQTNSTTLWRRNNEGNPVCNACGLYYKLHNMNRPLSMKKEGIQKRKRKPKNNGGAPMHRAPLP
# Experiment: FP; 33 mM phosphate pH 7.0, 90 mM NaCl, 0.01% Tween 20, 0.1 mM DTT, 0.5% agarose; room temperature
# Details: tags: N-GST (pGEX-6P-1, kept); dsDNA, one strand shown
Sequence,binding signal,Kd [nM]
CATGTGATCTAC,11.2 Kd / Kd of best base at the position,–
CATGTTATCTAG,1.71 Kd / Kd of best base at the position,–
CTTGTTATCTAC,1.46 Kd / Kd of best base at the position,–
CATGTTATCTAC,–,~7.3
CACGTTATCTAC,1.57 Kd / Kd of best base at the position,–
CATTTTATCTAC,1.94 Kd / Kd of best base at the position,–
CATGTTATCTAA,1.53 Kd / Kd of best base at the position,–
CATATTATCTAC,2.02 Kd / Kd of best base at the position,–
CATGGTATCTAC,3.02 Kd / Kd of best base at the position,–
CATGTTATCTTC,1.72 Kd / Kd of best base at the position,–
CCTGTTATCTAC,1.53 Kd / Kd of best base at the position,–
CATGTTATCAAC,1.76 Kd / Kd of best base at the position,–
CATGTTATCTCC,1.58 Kd / Kd of best base at the position,–
CATGTTATCGAC,2.3 Kd / Kd of best base at the position,–
CATGTTACCTAC,20.8 Kd / Kd of best base at the position,–
CATGCTATCTAC,2.34 Kd / Kd of best base at the position,–
CATGATATCTAC,2.32 Kd / Kd of best base at the position,–
CATGTTTTCTAC,35.6 Kd / Kd of best base at the position,–
CATGTTGTCTAC,9.99 Kd / Kd of best base at the position,–

Sequence,binding signal,Kd [nM]
TATGTTATCTAC,1.62 Kd / Kd of best base at the position,–
CAGGTTATCTAC,1.9 Kd / Kd of best base at the position,–
CATGTTATCCAC,3.95 Kd / Kd of best base at the position,–
CATGTTATATAC,17.7 Kd / Kd of best base at the position,–
CATGTTCTCTAC,42.3 Kd / Kd of best base at the position,–
CATGTTATCTGC,1.67 Kd / Kd of best base at the position,–
CATGTTATGTAC,25.2 Kd / Kd of best base at the position,–
CAAGTTATCTAC,2.12 Kd / Kd of best base at the position,–
GATGTTATCTAC,1.64 Kd / Kd of best base at the position,–
CATGTAATCTAC,2.43 Kd / Kd of best base at the position,–
CGTGTTATCTAC,1.55 Kd / Kd of best base at the position,–
AATGTTATCTAC,1.68 Kd / Kd of best base at the position,–
CATGTCATCTAC,13.1 Kd / Kd of best base at the position,–
CATGTTATTTAC,15.3 Kd / Kd of best base at the position,–
CATCTTATCTAC,1.22 Kd / Kd of best base at the position,–
CATGTTAGCTAC,25.2 Kd / Kd of best base at the position,–
CATGTTAACTAC,9.8 Kd / Kd of best base at the position,–
CATGTTATCTAT,1.52 Kd / Kd of best base at the position,–
